Test results published in PubChem BioAssay (EPA / NIEHS).
Calls of active or inactive are those of the source. The calls were made as follows: active = hit-call score of the fitted dose curve at least 0.9, where 1 is the maximum; inactive = score below 0.9.

How the values were obtained:
Settings in all cases: mRNA level, 48 h; actives raise or lower the signal
CYP4A11 (gene 1579) = test: LTEA_HepaRG_CYP4A11: Life Technologies and Expression Analysis (LTEA) Assay for CYP4A11 using HepaRG (AID 2283486)
How it was run: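 HepaRG, 48 h chem exposure, 8 conc (100 uM top, half-log), 0.5% DMSO vehicle; qRT-PCR readout, housekeeping-gene normalized; bidirectional curve fit vs DMSO baseline.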

[1] = read-out: Cytochrome P450 3A4 (Homo sapiens) (UniProt P08684); test: LTEA_HepaRG_CYP3A4: Life Technologies and Expression Analysis (LTEA) Assay for CYP3A4 using HepaRG (AID 2283487)
How it was run: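 Differentiated HepaRG cells in serum-free induction medium exposed in duplicate for 48 h to 8 half-log concentrations up to 100 uM in 0.5% DMSO. CYP3A4 mRNA measured by qRT-PCR normalized to ACTB, GAPDH and POLR2A; bidirectional fit versus DMSO.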

[2] = read-out: DNA damage-inducible transcript 3 (DDIT3), DDIT3 (gene 1649); test: LTEA_HepaRG_DDIT3: Life Technologies and Expression Analysis (LTEA) Assay for DNA damage-inducible transcript 3 (DDIT3) using HepaRG (AID 2283488)
How it was run: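 Differentiated human HepaRG cells in serum-free induction medium were exposed in duplicate for 48 h to 8 concentrations (top 100 uM, half-log steps, 0.5% DMSO). DDIT3 mRNA measured by TaqMan qRT-PCR, normalized to ACTB/GAPDH/POLR2A; bidirectional fit versus DMSO.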

[3] = read-out: Pro-epidermal growth factor (Homo sapiens) (UniProt P01133); test: LTEA_HepaRG_EGF: Life Technologies and Expression Analysis (LTEA) Assay for Epidermal growth factor (EGF) using HepaRG (AID 2283489)
How it was run: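 HepaRG, 48 h dosing, 100 uM top, half-log x8, 0.5% DMSO. Readout: TaqMan qRT-PCR (Fluidigm array), housekeeping-normalized. Gain or loss of signal fit vs DMSO.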

[4] = read-out: Early growth response protein 1 (EGR1) transcription factor, EGR1 (gene 1958); test: LTEA_HepaRG_EGR1: Life Technologies and Expression Analysis (LTEA) Assay for Early growth response protein 1 (EGR1) transcription factor using HepaRG (AID 2283490)
How it was run: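 Differentiated HepaRG cells in serum-free induction medium exposed 48 hours, duplicate, to 8 half-log concentrations up to 100 uM in 0.5% DMSO. EGR1 mRNA measured by TaqMan qRT-PCR, normalized to ACTB, GAPDH, POLR2A; bidirectional fit versus DMSO.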

[5] = read-out: Ezrin (EZR), EZR (gene 7430); test: LTEA_HepaRG_EZR: Life Technologies and Expression Analysis (LTEA) Assay for Ezrin (EZR) using HepaRG (AID 2283491)
How it was run: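 Differentiated human HepaRG cells, 48 h after plating, were exposed in serum-free induction medium for 48 hours to eight half-log concentrations up to 100 uM in 0.5% DMSO. EZR mRNA was measured by TaqMan qRT-PCR, normalized to ACTB, GAPDH and POLR2A, and fitted bidirectionally against DMSO.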

[6] = read-out: Cytochrome P450 3A7 (Homo sapiens) (UniProt P24462); test: LTEA_HepaRG_CYP3A7: Life Technologies and Expression Analysis (LTEA) Assay for CYP3A7 using HepaRG (AID 2283492)
How it was run: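 Human HepaRG liver cells, 48 h post-plating, switched to serum-free induction medium and exposed in duplicate for 48 h. Dosing: 100 uM top, half-log dilutions, 8 points, 0.5% DMSO vehicle. Read-out: CYP3A7 mRNA, gain or loss fitted against DMSO baseline.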

CYP3A5 (gene 1577) = test: LTEA_HepaRG_CYP3A5: Life Technologies and Expression Analysis (LTEA) Assay for CYP3A5 using HepaRG (AID 2283493)
How it was run: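 Differentiated HepaRG cells in serum-free induction medium were dosed 48 h with test chemicals (8-point half-log series, top 100 uM, 0.5% DMSO, duplicate). CYP3A5 mRNA measured by qRT-PCR, normalized to ACTB, GAPDH, POLR2A; bidirectional fit versus DMSO.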

[7] = read-out: Fatty Acid-Binding Protein 1 (FABP1), FABP1 (gene 2168); test: LTEA_HepaRG_FABP1: Life Technologies and Expression Analysis (LTEA) Assay for Fatty Acid-Binding Protein 1 (FABP1) using HepaRG (AID 2283494)
How it was run: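 Differentiated human HepaRG cells exposed 48 h in serum-free induction medium to eight half-log concentrations up to 100 uM (0.5% DMSO), duplicate. FABP1 mRNA by qRT-PCR, normalised to ACTB, GAPDH, POLR2A; bidirectional fitting against DMSO.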

[8] = read-out: Cytochrome P450 4A22 (Homo sapiens) (UniProt Q5TCH4); test: LTEA_HepaRG_CYP4A22: Life Technologies and Expression Analysis (LTEA) Assay for Cytochrome P450 4A22 (CYP4A22) using HepaRG (AID 2283495)
How it was run: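 Readout is CYP4A22 transcript induction or loss, quantified by qRT-PCR and normalized to ACTB, GAPDH and POLR2A. Human HepaRG cells receive test chemicals for 48 h at eight half-log concentrations from 100 uM in 0.5% DMSO.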

[9] = read-out: Cytochrome P450 7A1 (Homo sapiens) (UniProt P22680); test: LTEA_HepaRG_CYP7A1: Life Technologies and Expression Analysis (LTEA) Assay for Cytochrome P450 7A1 (CYP7A1) using HepaRG (AID 2283496)
How it was run: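 Gene expression endpoint in human HepaRG liver cells treated for 48 h with test chemicals (up to 100 uM, 0.5% DMSO). Values come from bidirectional concentration-response fitting versus DMSO.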

[10] = read-out: Glutathione S-Transferase (GSTA2), GSTA2 (gene 2939); test: LTEA_HepaRG_GSTA2: Life Technologies and Expression Analysis (LTEA) Assay for Glutathione S-Transferase (GSTA2) using HepaRG (AID 2283497)
How it was run: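 Differentiated human HepaRG cells were exposed in duplicate for 48 h in serum-free induction medium, 8 points from 100 uM top in half-log steps, 0.5% DMSO. GSTA2 mRNA was measured by TaqMan qRT-PCR, normalized to ACTB, GAPDH and POLR2A; bidirectional fit versus DMSO.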

[11] = read-out: Glutamate-cysteine ligase catalytic (GCLC), GCLC (gene 2729); test: LTEA_HepaRG_GCLC: Life Technologies and Expression Analysis (LTEA) Assay for Glutamate-cysteine ligase catalytic (GCLC) using HepaRG (AID 2283498)
How it was run: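 Differentiated HepaRG cells exposed 48 h in serum-free induction medium, eight-point half-log series topping at 100 uM in 0.5% DMSO, duplicates. GCLC mRNA by qRT-PCR normalized to ACTB, GAPDH and POLR2A, fitted bidirectionally versus DMSO.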

[12] = read-out: growth arrest and DNA damage 45 (GADD45G), GADD45G (gene 10912); test: LTEA_HepaRG_GADD45G: Life Technologies and Expression Analysis (LTEA) Assay for growth arrest and DNA damage 45 (GADD45G) using HepaRG (AID 2283499)
How it was run: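 Gain or loss of GADD45G mRNA, quantified by TaqMan qRT-PCR against three housekeeping genes, is fitted in both directions relative to 0.5% DMSO. Human HepaRG cultures receive test chemical for 48 h at up to 100 uM.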

[13] = read-out: Glutamate-cysteine ligase regulatory (GCLM), GCLM (gene 2730); test: LTEA_HepaRG_GCLM: Life Technologies and Expression Analysis (LTEA) Assay for Glutamate-cysteine ligase regulatory (GCLM) using HepaRG (AID 2283500)
How it was run: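 Differentiated human HepaRG cells exposed 48 h in serum-free induction medium to 8-point half-log concentrations (top 100 uM, 0.5% DMSO), in duplicate. GCLM mRNA quantified by qRT-PCR, normalized to ACTB, GAPDH, POLR2A; bidirectional fitting versus DMSO.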

[14] = read-out: Glutathione S-transferase M3 (GSTM3), GSTM3 (gene 2947); test: LTEA_HepaRG_GSTM3: Life Technologies and Expression Analysis (LTEA) Assay for Glutathione S-transferase M3 (GSTM3) using HepaRG (AID 2283501)
How it was run: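 HepaRG, plated 48 h, then serum-free induction medium; test chemical 48 h, duplicate; 100 uM top, half-log x8, 0.5% DMSO. Read-out: GSTM3 mRNA (TaqMan qRT-PCR, Fluidigm array). Bidirectional fit vs DMSO.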

[15] = read-out: Heat shock 70 kDa protein 1 (HSPA1A), gene 3303; test: LTEA_HepaRG_HSPA1A: Life Technologies and Expression Analysis (LTEA) Assay for Heat shock 70 kDa protein 1 (HSPA1A) using HepaRG (AID 2283502)
How it was run: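 Differentiated human HepaRG cells in serum-free induction medium were exposed in duplicate for 48 h to eight concentrations (top 100 uM, half-log steps, 0.5% DMSO). HSPA1A mRNA was quantified by qRT-PCR, normalized to ACTB, GAPDH and POLR2A, and fitted bidirectionally against DMSO.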

[16] = read-out: Hypoxia-inducible factor 1-alpha (Homo sapiens) (UniProt Q16665); test: LTEA_HepaRG_HIF1A: Life Technologies and Expression Analysis (LTEA) Assay for Hypoxia-inducible factor 1 (HIF1A) Trancription factor using HepaRG (AID 2283503)
How it was run: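 HepaRG, 48 h exposure, 8-pt half-log series from 100 uM, 0.5% DMSO vehicle, duplicates. Readout: HIF1A transcript by qRT-PCR (Fluidigm array), housekeeping-normalised. Bidirectional curve fit vs DMSO baseline.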

[17] = read-out: 3-Hydroxy-3-Methylglutaryl-CoA Synthase 2 (HMGCS2), HMGCS2 (gene 3158); test: LTEA_HepaRG_HMGCS2: Life Technologies and Expression Analysis (LTEA) Assay for 3-Hydroxy-3-Methylglutaryl-CoA Synthase 2 (HMGCS2) using HepaRG (AID 2283504)
How it was run: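 HepaRG, plated 48 h then switched to serum-free induction media; cmpd 8-pt, max 100 uM, 1/2-log, 0.5% DMSO, n=2, 48 h. HMGCS2 mRNA by Fluidigm TaqMan qRT-PCR, ACTB/GAPDH/POLR2A norm; bidirectional fit vs DMSO.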

HGF (gene 3082) = test: LTEA_HepaRG_HGF: Life Technologies and Expression Analysis (LTEA) Assay for Hepatocyte Growth Facto (HGF) using HepaRG (AID 2283505)
How it was run: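 Read-out is HGF transcript level by qRT-PCR, normalized to three housekeeping genes, fitted bidirectionally against 0.5% DMSO vehicle. Human HepaRG cells received test chemicals for 48 h at up to 100 uM.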

Measured: AC50

Chain of Hypoxia-inducible factor 1-alpha (Homo sapiens) (Q16665 whole entry, looked up): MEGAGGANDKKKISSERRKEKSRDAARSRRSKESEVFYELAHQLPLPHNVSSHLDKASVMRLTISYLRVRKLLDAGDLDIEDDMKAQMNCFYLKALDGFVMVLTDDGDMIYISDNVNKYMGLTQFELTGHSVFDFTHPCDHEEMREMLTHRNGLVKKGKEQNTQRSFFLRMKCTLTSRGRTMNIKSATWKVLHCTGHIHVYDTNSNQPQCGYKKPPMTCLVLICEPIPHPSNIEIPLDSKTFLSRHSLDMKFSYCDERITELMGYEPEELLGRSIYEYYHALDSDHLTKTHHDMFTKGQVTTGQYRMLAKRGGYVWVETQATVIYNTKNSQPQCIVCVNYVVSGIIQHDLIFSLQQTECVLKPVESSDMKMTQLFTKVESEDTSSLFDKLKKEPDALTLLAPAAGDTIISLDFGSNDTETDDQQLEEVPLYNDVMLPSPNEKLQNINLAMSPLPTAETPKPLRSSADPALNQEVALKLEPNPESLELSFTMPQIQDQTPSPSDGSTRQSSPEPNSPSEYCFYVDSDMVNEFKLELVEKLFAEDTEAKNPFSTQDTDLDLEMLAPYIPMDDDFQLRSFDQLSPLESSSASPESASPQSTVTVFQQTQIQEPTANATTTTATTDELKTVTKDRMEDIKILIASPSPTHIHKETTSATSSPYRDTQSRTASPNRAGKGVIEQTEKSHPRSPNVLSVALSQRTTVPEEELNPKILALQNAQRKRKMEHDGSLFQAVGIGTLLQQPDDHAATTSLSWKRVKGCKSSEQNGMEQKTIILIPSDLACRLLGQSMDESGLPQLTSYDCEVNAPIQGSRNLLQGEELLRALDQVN
Chain of Cytochrome P450 3A7 (Homo sapiens) (P24462 whole entry, looked up): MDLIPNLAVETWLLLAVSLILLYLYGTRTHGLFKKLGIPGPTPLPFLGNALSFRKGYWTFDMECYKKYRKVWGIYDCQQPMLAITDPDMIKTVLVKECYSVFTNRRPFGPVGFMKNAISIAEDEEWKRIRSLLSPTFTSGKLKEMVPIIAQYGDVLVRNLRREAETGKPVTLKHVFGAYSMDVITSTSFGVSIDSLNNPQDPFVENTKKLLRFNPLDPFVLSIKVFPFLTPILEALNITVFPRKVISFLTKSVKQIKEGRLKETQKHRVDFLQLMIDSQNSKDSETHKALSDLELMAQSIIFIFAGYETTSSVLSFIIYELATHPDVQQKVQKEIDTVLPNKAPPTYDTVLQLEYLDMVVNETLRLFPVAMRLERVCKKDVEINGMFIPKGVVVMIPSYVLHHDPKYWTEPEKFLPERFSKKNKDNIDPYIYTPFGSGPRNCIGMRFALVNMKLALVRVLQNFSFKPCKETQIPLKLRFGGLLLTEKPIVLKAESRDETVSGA
Chain of Cytochrome P450 3A4 (Homo sapiens) (P08684 whole entry, looked up): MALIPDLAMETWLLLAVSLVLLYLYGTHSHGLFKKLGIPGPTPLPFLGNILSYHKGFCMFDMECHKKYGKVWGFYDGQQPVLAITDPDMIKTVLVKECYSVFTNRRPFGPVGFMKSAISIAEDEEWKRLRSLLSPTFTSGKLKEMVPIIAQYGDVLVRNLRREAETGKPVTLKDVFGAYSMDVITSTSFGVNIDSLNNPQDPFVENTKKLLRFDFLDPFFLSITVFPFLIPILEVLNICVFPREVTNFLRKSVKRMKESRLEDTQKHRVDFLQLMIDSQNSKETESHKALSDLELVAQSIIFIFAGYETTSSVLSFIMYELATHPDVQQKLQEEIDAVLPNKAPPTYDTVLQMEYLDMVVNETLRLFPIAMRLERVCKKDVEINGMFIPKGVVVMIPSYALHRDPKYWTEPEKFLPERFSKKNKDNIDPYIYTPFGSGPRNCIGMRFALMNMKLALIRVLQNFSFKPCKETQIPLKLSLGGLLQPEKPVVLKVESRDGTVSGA

Clc1ccc(Cl)c(Cl)c1
active: [2] 9.92 µM | [9] 50 µM | [10] 84 µM | [11] 9.92 µM | [17] 50 µM
inactive: all other assays above

CC(C)(O)c1cnn2c(-c3ccc(F)c(-c4c(F)cccc4C#N)c3)cnc2n1
active: CYP4A11 (gene 1579) 1.51 µM | [1] 263 nM | [7] 1.57 µM | [8] 1.71 µM | [9] 4.14 µM | [17] 13.1 µM
inactive: all other assays above

O=Cc1ccco1
inactive: all assays above

O=P(OCCCl)(OCCCl)OCCCl
active: [15] 9.92 µM
inactive: all other assays above

Cc1cc(N=Nc2ccccc2C)ccc1N
active: CYP4A11 (gene 1579) 4.52 µM | [1] 2940 nM | [6] 6.38 µM | CYP3A5 (gene 1577) 3.11 µM | [7] 5.03 µM | [8] 4.39 µM | [9] 12.8 µM | [10] 5.01 µM | [11] 1.67 µM | [12] 4.14 µM | [13] 50 µM | [14] 1.48 µM | [15] 3.55 µM | [16] 7.09 µM | [17] 12.8 µM
inactive: [2] | [3] | [4] | [5] | HGF (gene 3082)

CCCCCCCCCCCCCN1CC(C)OC(C)C1 (stereo not given)
inactive: all assays above
